Where “and” joins values, the source holds several entries; their conditions need not be identical. Equal entries are not always repeated. The campaign covered roughly 5,500 compounds. About 2,000 (36%) were called active. Inconclusive results (about 18%) are left out. No stated cut-off is given here; in the data, active means normalized growth mostly below about 0.91 (no sharp cut-off); inconclusive means no clear call, values can overlap the other calls; inactive means mostly above about 0.92. This is one part of the list.
Experiment: chemical genetic growth profiling, strain panel (AID 1159580);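 further: tested at 20 µM; growth read once vehicle control cultures reached saturation at 30 °C; 1 = growth at the plate median or of vehicle wells; lower values mean less growth of the strain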
Conditions: S. cerevisiae deletion strains, growth OD

Measured: normalized growth

Oc1c(I)cc(I)c2cccnc12
active: locus YAL013W, strain DEP1, active compounds read low 0.071 | locus YAL021C, strain ccr4, active compounds read low 0.091 | locus YAL026C, strain drs2, active compounds read low 0.0859 | locus YAL030W, strain snc1, active compounds read low 0.0764 | locus YBL061C, strain skt5, active compounds read low 0.0816 | locus YBR009C, strain hhf1, active compounds read low 0.0997 | locus YBR021W, strain FUR4, active compounds read low 0.129 | locus YBR023C, strain chs3, active compounds read low 0.077 | locus YBR171W, strain sec66, active compounds read low 0.114 | locus YBR229C, strain ROT2, active compounds read low 0.0677 | locus YBR231C, strain swc5, active compounds read low 0.0701 | locus YBR279W, strain paf1, active compounds read low 0.0764 | locus YCL011C, strain gbp2, active compounds read low 0.135 | locus YCL016C, strain dcc1, active compounds read low 0.0819 | locus YCL029C, strain bik1, active compounds read low 0.101 | locus YCL061C, strain MRC1, active compounds read low 0.0902 | locus YCL069W, strain vba3, active compounds read low 0.0885 | locus YCR088W, strain abp1, active compounds read low 0.0854 | locus YDL005C, strain med2, active compounds read low 0.104 | locus YDL035C, strain GPR1, active compounds read low 0.067 | locus YDL040C, strain nat1, active compounds read low 0.073 | locus YDL074C, strain BRE1, active compounds read low 0.104 | locus YDL101C, strain DUN1, active compounds read low 0.084 | locus YDL185W, strain tfp1, active compounds read low 0.0824 | locus YDL192W, strain arf1, active compounds read low 0.103 | locus YDR001C, strain nth1, active compounds read low 0.0844 | locus YDR069C, strain doa4, active compounds read low 0.0819 | locus YDR101C, strain arx1, active compounds read low 0.0994 | locus YDR137W, strain rgp1, active compounds read low 0.0996 | locus YDR150W, strain NUM1, active compounds read low 0.078 | locus YDR159W, strain sac3, active compounds read low 0.107 | locus YDR162C, strain NBP2, active compounds read low 0.0632 | locus YDR195W, strain ref2 0.337 | locus YDR297W, strain sur2, active compounds read low 0.0803 | locus YDR318W, strain mcm21, active compounds read low 0.101 | locus YDR334W, strain swr1, active compounds read low 0.0842 | locus YDR335W, strain msn5, active compounds read low 0.0856 | locus YDR388W, active compounds read low 0.0882 | locus YDR392W, strain spt3, active compounds read low 0.13 | locus YDR502C, strain sam2, active compounds read low 0.106 | locus YEL003W, strain gim4, active compounds read low 0.127 | locus YEL037C, strain rad23, active compounds read low 0.0807 | locus YEL061C, strain CIN8 (second series), active compounds read low 0.0847 | locus YEL061C, strain CIN8, active compounds read low 0.073 | locus YER015W, strain faa2, active compounds read low 0.0857 | locus YER016W, strain bim1, active compounds read low 0.0805 | locus YER110C, active compounds read low 0.115 | locus YER111C, strain swi4, active compounds read low 0.103 | locus YER155C, strain BEM2 (second series), active compounds read low 0.126 | locus YER155C, strain BEM2, active compounds read low 0.0881 | locus YER167W, strain BCK2, active compounds read low 0.0711 | locus YFR010W, strain ubp6, active compounds read low 0.0943 | locus YGL078C, strain dbp3, active compounds read low 0.258 | locus YGL086W, strain mad1, active compounds read low 0.0789 | locus YGL167C, strain pmr1, active compounds read low 0.0938 | locus YGL173C, strain kem1, active compounds read low 0.0913 | locus YGL227W, strain vid30, active compounds read low 0.0911 | locus YGL240W, strain doc1, active compounds read low 0.106 | locus YGL248W, strain PDE1, active compounds read low 0.0617 | locus YGL253W, strain hxk2, active compounds read low 0.0781 | locus YGR078C, strain PAC10, active compounds read low 0.0681 | locus YGR135W, strain pre9, active compounds read low 0.102 | locus YGR252W, strain gcn5, active compounds read low 0.308 | locus YHR013C, strain ard1, active compounds read low 0.141 | locus YHR027C, strain rpn1, active compounds read low 0.0845 | locus YHR030C, strain SLT2, active compounds read low 0.0746 and 0.163 | locus YHR079C, strain IRE1 (second series), active compounds read low 0.0873 | locus YHR079C, strain IRE1, active compounds read low 0.135 | locus YHR094C, strain hxt1, active compounds read low 0.0952 | locus YHR129C, strain ARP1, active compounds read low 0.0776 | locus YHR142W, strain chs7, active compounds read low 0.103 | locus YHR200W, strain rpn10, active compounds read low 0.2 | locus YIL066C, strain RNR3, active compounds read low 0.0647 | locus YIL073C, strain SPO22, active compounds read low 0.136 | locus YIL125W, strain kgd1, active compounds read low 0.174 | locus YIR030C, strain dcg1, active compounds read low 0.095 | locus YJL092W, strain hpr5, active compounds read low 0.0768 | locus YJL095W, strain BCK1 (second series), active compounds read low 0.0748 | locus YJL095W, strain BCK1, active compounds read low 0.081 and 0.123 | locus YJL115W, strain asf1, active compounds read low 0.102 | locus YJL129C, strain trk1, active compounds read low 0.148 | locus YJL134W, strain LCB3, active compounds read low 0.0694 | locus YJL154C, strain vps35, active compounds read low 0.0817 | locus YJL164C, strain tpk1, active compounds read low 0.0873 | locus YJL166W, strain qcr8, active compounds read low 0.0859 | locus YJL168C, strain set2, active compounds read low 0.0922 | locus YJL187C, strain SWE1 (second series), active compounds read low 0.064

From PubChem BioAssay AID1159580 (chemical genetic matrix, 2015)
